High-throughput results: PubChem BioAssay, National Center for Advancing Translational Sciences (NCATS)
Tau FP inhib – blocks human tau fibril formation measured by polarization; P10636; 280,000 compounds, 0.39% hits; Potency, µM (series often up to 57.7 µM), inactives show at the highest dose activity, negative = inhibition, actives largely listed as inhibitors; AID 1468; K18 P301L tau heparin fibrillization, Alexa594 FP, 6 h; also: nearly all actives have a fitted effect of over 55% in size
Target sequence (P10636 561-689 P618L limits assumed): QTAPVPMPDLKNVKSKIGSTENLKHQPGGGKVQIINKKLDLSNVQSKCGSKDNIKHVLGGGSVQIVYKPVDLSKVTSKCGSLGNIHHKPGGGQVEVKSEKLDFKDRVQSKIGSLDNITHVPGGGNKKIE
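Read-out: fluorescence polarization of Alexa 594-labeled tau (0.24 uM), 555 nm excitation, 632 nm emission. Mixtures held 15 uM unlabeled K18 P301L, compound and 20 uM heparin, pH 7 acetate buffer, incubated 6 hr at 37 C.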
GoLoco inh red – RGS12 GoLoco-Gai1 interaction inhibition | Gai1:RGS12 GoLoco peptide FP, rhodamine, 10 min | P63096 | AID 880 | Potency, µM (doses to about 61.6 µM), without a hit: top-dose activity, negative = inhibition, usual class: inhibitors | 230,000 compounds, 0.44% hits; active = well fitted inhibition curve with a large enough effect, not every such curve was filed as active; inactive = no such curve, though single readings can be large or run the other way; also: nearly all actives have a fitted effect of over 30% in size
Tau ThT inhib – inhibitors of human tau fibril formation, thioflavin T binding; P10636; recombinant tau K18 P301L, heparin-induced fibrillization, ThT fluorescence; Potency, µM (titrated, usually from 57.4 µM), for the others: top-dose activity, negative = inhibition, usual class: inhibitors; 270,000 compounds, 2.1% hits; AID 1460; also: nearly all actives have a fitted effect of over 55% in size
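Using a mix of unlabeled (15 uM) and Alexa 594-labeled (0.24 uM) tau K18 P301L, heparin-triggered fibrillization over 6 hr at 37 C was scored by ThT fluorescence.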
JMJD2E inh – inhibitors of human JMJD2E histone demethylase; AID 2147; 230,000 compounds, 1.6% hits; Potency, µM (highest dose often 57.1 µM), for inactives: top-dose activity change, negative = inhibition, hits mostly inhibitors; JMJD2E catalytic domain, FDH-coupled NADH fluorescence (FDH is formaldehyde dehydrogenase);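 also: 0% = wells with enzyme and -100% = buffer wells without enzyme; nearly all actives have a fitted effect of over 50% in size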
Target sequence (B2RXH2 1-337 limits assumed): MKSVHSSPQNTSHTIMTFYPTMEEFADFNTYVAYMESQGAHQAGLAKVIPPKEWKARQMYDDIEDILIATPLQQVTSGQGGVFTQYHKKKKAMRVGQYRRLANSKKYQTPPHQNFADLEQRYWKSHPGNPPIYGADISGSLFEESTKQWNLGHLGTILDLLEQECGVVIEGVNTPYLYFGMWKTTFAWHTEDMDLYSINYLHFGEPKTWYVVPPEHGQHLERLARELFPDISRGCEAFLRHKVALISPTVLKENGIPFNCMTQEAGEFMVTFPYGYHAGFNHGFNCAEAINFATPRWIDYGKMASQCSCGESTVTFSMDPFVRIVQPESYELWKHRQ
Tau fluor cs – counter-screen for tau fibril formation inhibitors | tau K18 P301L Alexa594 fluorescence, heparin fibrillization | 280,000 compounds, 0.93% hits | Potency, µM (series often up to 57.7 µM), inactives show at the highest dose activity change, negative = decrease | AID 1463; also: nearly all actives have a fitted effect of over 55% in size
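Human tau K18 P301L (15 uM unlabeled, 0.24 uM Alexa 594-labeled) in 100 mM sodium acetate pH 7 with 20 uM heparin, 6 hr at 37 C. ThT 30 uM added, 1 hr ambient; Alexa 594 FP and total fluorescence read at 555/632 nm.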
Active calls of the source: *; ? = inconclusive; · = no result given; ! = repeats disagree; [ ] = another dose, or the depositor's remark. Most compounds without a hit are left out; they make up all but 3.4% or so of the library. Unless noted, calls follow the shape of the dose curve; as a rule, active = well fitted curve in the direction sought with a large enough effect; inconclusive = small, poorly fitted or top-dose-only effect, or another doubt; inactive = no such curve, though single readings can be large; an effect the other way counts as inactive or inconclusive. Unless noted, % is scaled to controls: 0 for no effect and ±100 for the full control effect; potency is read from the fitted curve at half-maximal effect.

SMILES	Tau FP inhib	GoLoco inh red	Tau ThT inhib	JMJD2E inh	Tau fluor cs
CCc1ccccc1NC(=O)c1nnn(Cc2ccc(Cl)cc2)c1N	?	·	12%	·	-27%
Cc1ccc(-c2nc(CS(=O)CC(=O)N3CCN(c4ccc(Cl)cc4)CC3)c(C)o2)cc1 (stereo not drawn)	1%	·	?	·	-9%
COc1ccc(/C=N/NC(=O)c2cccc([N+](=O)[O-])c2)cc1OS(=O)(=O)c1ccccc1	-4%	-2%	-13%	-5%	14µM*[quencher]
CCN(CC)c1nn2c(=O)c(C(=O)NCc3cccc(OC)c3OC)cnc2s1	-4%	·	1%	·	0%
CC(=O)Nc1sc(NC(=O)c2ccc(Cl)cc2)nc1-c1cccs1	0%	3%	?	2%	-25%
CCN(CC)C(=O)c1sc2c(c1C)c(=O)n(-c1ccc(C)c(C)c1)c(=O)n2CC(=O)Nc1ccc(F)cc1	-5%	·	-8%	·	-24%
CCOC(=O)CC1C(=O)NCCN1c1nc2ccc(C)cn2c(=O)c1/C=C1\SC(=S)N(CC(C)C)C1=O (stereo not drawn)	2%	168%	?	-5%	-10%
COc1ccc(C(=O)N2CC(=O)Nc3ccc(F)cc3C2c2ccc(F)cc2)c(OC)c1 (stereo not drawn)	-3%	·	-13%	·	-17%
COC(=O)c1cc(NC(C)=O)ccc1N1CCOCC1	-5%	21%	-2%	-16%	-6%
Cc1ccc2c(c1)N(C(=O)N1CCC(C(=O)NCc3ccccc3C)CC1)CC(C)O2 (stereo not drawn)	3%	·	-15%	·	?
CCOC(=O)C1=C(O)/C(=C/c2ccc(-c3ccccc3C(=O)O)o2)SC1=Nc1ccc(OC)cc1	5%	10%	16µM*	-14%	-7%
CCS(=O)(=O)c1ncc(Cl)c(C(=O)Nc2c(C(=O)Nc3cccc(C)c3)oc3ccccc23)n1	-11%	·	4µM*	·	?
CN(C)c1ccc(NC(=O)c2cccc(C(=O)Nc3ccc(N(C)C)cc3)n2)cc1	6%	18%	16µM*	-19%	?
Oc1ccc(-c2csc(Nc3ncccn3)n2)c(O)c1	?	4%	?	7%	?
c1cc2[nH]snc2c2nc(C3CC3)nc12	-12%	6%	?	20µM*	-13%
O=[N+]([O-])c1cccc(N2Cc3ccccc3C2)c1	?	-1%	16µM*	?	?
CCc1ccc(-c2cn3c(n2)sc2cc(C(=O)NCCc4ccc(OC)cc4OC)ccc23)cc1	-2%	·	-12%	·	-11%
CNC(=O)c1c(N)sc2c1CCCCC2	?	17%	18µM*	?	-29%
C/C(=N\N1C(=O)c2ccccc2NC1c1ccccc1)c1ccccc1O (stereo not drawn)	-11%	9%	-3%	?	-12%
COc1ccc(Nc2nc(-c3cccs3)nc3ccccc23)c(OC)c1	-6%	7%	?	?	10µM*[quencher]
O=C(Nc1cc(Sc2nc3ccccc3s2)cc([N+](=O)[O-])c1)c1ccccc1F	?	7%	-15%	-2%	13µM*[quencher]
COc1ccc(CNc2nc(SCc3ccccc3Cl)nc3ccccc23)cc1	-6%	·	-12%	·	-24%
Cc1ccc(N2C(=O)CCSC23C(=O)N(Cc2ccc(F)cc2)c2ccccc23)cc1 (stereo not drawn)	?	·	?	·	-18%
COc1cc(OC)cc(C(=O)Nc2ccc3nc4c(c(Nc5ccc(OC)c(OC)c5)c3c2)CCCC4)c1	?	·	32µM*	·	18µM*[quencher]
CCCCNC(=O)c1ccc(N2CCC3(CC2)OCCO3)c([N+](=O)[O-])c1	3%	-12%	-19%	-6%	-6%
SMILES	Tau FP inhib	GoLoco inh red	Tau ThT inhib	JMJD2E inh	Tau fluor cs
O=C(c1ccc(N2CCCCC2)c([N+](=O)[O-])c1)N1CCOCC1	-6%	5%	-8%	-2%	-1%
CCOC(=O)C1(C)C=C(Nc2ccc(OC)cc2)C(=O)N1c1ccccc1 (stereo not drawn)	-6%	·	?	·	?
O=C(Nc1cccc(C(F)(F)F)c1)Nc1ccc2snnc2c1	18µM*	·	13%	·	?
CC(=O)N1CCN(c2ccc(NC(=O)c3ccc(C(C)(C)C)cc3)cc2)CC1	1%	-22%	3.5µM*	1%	?
COc1ccc(/C=C/C(=O)c2ccccc2O)cc1	8%[11.6 µM]	-1%	?	-3%	-13%[11.6 µM]
CC(=O)N1CCCc2cc(S(=O)(=O)N3CCC(C(=O)Nc4ccc(C)cc4Cl)CC3)ccc21	4%	·	2%	·	3%
O=C(/C=C/c1cccc([N+](=O)[O-])c1)NC(=S)Nc1ccccc1C(=O)O	?	5%	18µM*	-4%	-29%
COc1ccc(/C=C\c2nc(=O)c3ccccc3o2)cc1	7%	14%	?	-20%	-15%
COc1cc(/C=N\Nc2nc3ccccc3[nH]2)cc(OC)c1OC	-3%	14%	?	10%	5%
Cc1ccc(C2=NOC(=O)/C2=C\C=C\c2ccccc2)cc1	14µM*	111%	13µM*	?	?
O=C(CSc1oc(-c2ccc(F)cc2)nc1S(=O)(=O)c1ccc(Cl)cc1)c1ccccc1	?	·	2%	·	-29%
COc1ccc(-n2c(C)cc(/C=C3\C(=O)NN(c4ccccc4)C3=O)c2C)cc1	9%	4%	?	-9%	-30%
C#CCn1cc(/C=N/NC(=O)COc2cccc3cccnc23)c2ccccc21	7%	0.79µM*	?	3%	-13%
CCOC(=O)C1=C(CN2CCN(c3ccc(Cl)cc3)CC2)NC(=O)NC1c1ccc(OC)cc1 (stereo not drawn)	-3%	·	-14%	·	-6%
O=C1CNC(=S)N1CCc1ccc(O)c(O)c1	-8%	-12%	·	13µM*	-30%
CC(C)c1ccc(NC(=O)C2CCCN2S(=O)(=O)c2ccc3nc(-c4ccccc4)[nH]c3c2)cc1 (stereo not drawn)	14µM*	·	9%	·	11µM*[quencher]
C[N+](C)(C)CCCCCCC(=O)/C=N/O	-3%	1.8µM*	6%	-15%	15%
COc1ccc(C(=O)Nc2ccc(N3CCN(C(=O)c4ccccc4)CC3)cc2)cc1[N+](=O)[O-]	10%	17%	16µM*	5%	?
O=C(Nc1ccc(Cl)cn1)c1ccc(-c2cc(Cl)ccc2Cl)o1	?	·	7.9µM*	4%	?
CC(C)c1ccc(NC(=O)CSc2nc(=O)n(Cc3ccccn3)c3c2CCC3)cc1	-7%	·	-10%	·	-4%
C=CC(C1=CC(=O)C(OC)=C(OC)C1=O)c1ccccc1 (stereo not drawn)	?	-15%	13µM*	?	25µM*[quencher]
CN1c2ccccc2N(C)C1(C)c1ccccc1	1%	1.3µM*	4%	7%	8%
CCN1/C(=C/c2ccc3cc(C)ccc3[n+]2CC)Sc2cc(C)ccc21	?	171%	14µM*	?	?
CCOC(=O)CC(NC(=O)CCc1c(C)nc2c(c1C)c(=O)n(C)c(=O)n2C)c1ccc(OCC)c(OC)c1 (stereo not drawn)	-3%	·	0%	·	-1%
COc1ccc(NC(=O)c2ccc(NCC3CCCO3)c([N+](=O)[O-])c2)cc1 (stereo not drawn)	6%	7%	13µM*	-2%	-22%
CCc1cccc(NC(=O)Cn2c3[n+](c4ccc(C(F)(F)F)cc42)CCCCC3)c1	9%	14µM*	-5%	?	1%
